# Screen size: about 13,000 compounds; about 3,200 (25%) showed an effect of 50% or more. This is one part of the list.
# Tested on: P. falciparum stage V gametocytes
# Parameters: BacTiter-Glo ATP luminescence viability of purified stage V gametocytes in 384-well plates, per cent inhibition versus DMSO
# Conditions: 48 h, 5 µM; inhibitor
row,SMILES,% Inhibition
1,COc1ccc(-c2ccc(NC(=O)c3ccc(F)cc3)cc2)cc1CN1CCCN(C)CC1 [TCMDC-132514],15.06%
2,Cc1ccc(Nc2ccnc(Nc3ccc4c(c3)CS(=O)(=O)C4)n2)cc1O [TCMDC-138484],-40.59%
3,Cc1ccc2nc(-c3ccccc3)cc(NN=Cc3cccnc3)c2c1 [TCMDC-142053],-1.228%
4,COc1ccc(NS(=O)(=O)c2cc(NC(=O)Cn3ccccc3=O)ccc2N2CCCCC2)cc1 [TCMDC-124874],16.03%
5,O=C(/C=C/c1ccc(Cl)c(Cl)c1)NC1CCC(CN2CCC(c3nc4ncccc4[nH]3)CC2)CC1 (stereo not drawn) [TCMDC-140264],5.039%
6,COc1ccc(CN(C)CCCc2ccc(NC(=O)c3cccc4c(=O)c5ccccc5[nH]c34)cc2)cc1OC [TCMDC-131963],13.74%
7,CC(CCCCC(=O)Nc1ccc(CC(C)NCCc2cccc(Cl)c2)cc1)NCCc1cccc(Cl)c1 (stereo not drawn) [TCMDC-139799],105.4%
8,CO/C(=C\C=C\c1cc2cc(Cl)c(Cl)cc2[nH]1)C(=O)Nc1ccc(NCCN(C)C)nc1 [TCMDC-139073],-22.07%
9,Clc1cc(Cl)c2cc(CN[C@H]3CCC[C@@H]3CNc3nc4ccccc4[nH]3)[nH]c2c1 [TCMDC-139878],63.13%
10,O=C(Nc1ccsc1C(=O)NC1CCCCC1)c1ccc(F)cc1 [TCMDC-123789],-7.21%
11,COc1ccc(-c2cccc(NC(=O)c3ccc(Cl)cc3)c2)cc1CN(C)CCN(C)C [TCMDC-132605],-10.06%
12,Cc1cccc2[nH]c(-c3cccc(-c4cccc(NC(=O)c5ccc(=O)[nH]n5)c4)c3)nc12 [TCMDC-137033],-59.71%
13,CC(C)(C)NS(=O)(=O)c1cc(C(=O)N2CCC(CCN3CCC(O)(c4cccc(C(F)(F)F)c4)CC3)(c3cccc(F)c3)CC2)c(Cl)cc1F [TCMDC-135886],93.87%
14,COc1cc(NC(=O)c2cccs2)c(OC)cc1NC(=O)Nc1cccc(Cl)c1 [TCMDC-123531],-32.35%
15,C=C[C@]1(C)C[C@@H](OC(=O)CNC[C@@H](O)CN2C[C@H](c3ccnc4ccc(OC)nc34)OC2=O)[C@]2(C)[C@H](C)CC[C@]3(CCC(=O)[C@H]32)[C@@H](C)[C@@H]1O [TCMDC-135366],-2.122%
16,CN1CCCc2ccc(NC(=O)Nc3ccc(Cl)c(Cl)c3)cc2C1 [TCMDC-133732],-5.496%
17,CNC(=O)c1ccccc1Nc1nc(Nc2ccc(N3CCN(C)CC3)nc2)ncc1C [TCMDC-134123],57.48%
18,NC1CCN(CCNCc2cccc(-c3ccc(-c4nc5ccc(C(F)(F)F)cc5[nH]4)cc3)c2)C1 (stereo not shown) [TCMDC-133841],98.1%
19,CCCC(CNCc1cccc(OCC)c1)CNc1cc(=O)c2ccccc2[nH]1 (stereo not shown) [TCMDC-139432],35.2%
20,Fc1ccc(Nc2ccnc3cc(-c4cccc(CNCCN5CCOCC5)c4)ccc23)c(Cl)c1 [TCMDC-138414],41.76%
21,Oc1c(C(Nc2nc3ccccc3s2)c2ccccc2)ccc2cccnc12 (stereo not drawn) [TCMDC-125565],82.54%
22,COc1c(C2CCN(CCCCNC(=O)c3ccc(-c4ccc(C#N)cc4)cc3)CC2)ccc2c1C(C)(C)CCC2(C)C [TCMDC-135481],92.96%
23,O=C(NCCCCN1CCC(O)(c2ccc(Cl)cc2)CC1)c1ccc(Br)cc1 [TCMDC-131982],-5.43%
24,O=C(Nc1ccccc1-c1ccccc1)C1CCCN1C(=O)Nc1ccc(Cl)cc1 (stereo not shown) [TCMDC-123648],32.25%
25,Cc1ccc(C2(C)CC(C)(C)N(C(=O)COc3ccc4ccccc4c3)c3ccccc32)cc1 (stereo not shown) [TCMDC-124089],-65.04%

row,SMILES,% Inhibition
1,O=C(Nc1ccc(-c2cccc(-c3nc4ccccc4[nH]3)c2)cc1)Nc1ccc(F)c(F)c1F [TCMDC-133237],3.705%
2,Cc1cc(N2CCC(NS(=O)(=O)c3ccccc3)CC2)nc(Nc2cccc(C#N)c2)n1 [TCMDC-134213],22.13%
3,Cc1cccc2[nH]c(-c3cccc(-c4cccc(NC(=O)CCc5cnc[nH]5)c4)c3)nc12 [TCMDC-132158],-23.69%
4,CN(C)c1ccc(C=C2SC(=N)N(c3nccs3)C2=O)cc1 [TCMDC-125861],-21.41%
5,Cc1onc(-c2ccc(Cl)cc2)c1-c1ccnn1S(=O)(=O)c1ccc(Cl)cc1 [TCMDC-123770],63.51%
6,Cc1cccc2[nH]c(-c3cccc(-c4ccc(NC(=O)Nc5ccc(Cl)c(Cl)c5)cc4)c3)nc12 [TCMDC-133275],-0.4815%
7,N#Cc1cncc(-c2nc3c(N4CCC(Cc5ccccc5)CC4)cccc3n2CCNCc2ccccc2)c1 [TCMDC-133546],51.69%
8,CN(CCCNC(=S)NC12CC3CC(CC(C3)C1)C2)CCCNc1ccnc2cc(Cl)ccc12 [TCMDC-137885],114.9%
9,O=C(/C=C/c1ccsc1)N1CCC(CCN2CCC(c3c[nH]c4ccccc34)CC2)CC1 [TCMDC-140263],102.1%
10,COc1ccc(CN(C)CCOc2ccc(NC(=O)c3cccc4c(=O)cc(-c5ccccc5)[nH]c34)cc2)cc1OC [TCMDC-131849],25.38%
11,Fc1ccc2[nH]c(-c3cccc(-c4ccc(CNCCN5CCNCC5)cc4)c3)nc2c1 [TCMDC-132863],90.56%
12,CCC[C@@H]([C@@H](CC1CCCCC1)C(=O)N[C@H](C(=O)Nc1nccs1)[C@@H](C)OCc1ccccc1)N(O)C=O [TCMDC-138051],-19.92%
13,O=C(Nc1ccc(Cl)cc1)c1ccc(CN2CCCN(Cc3ccccc3)CC2)cc1 [TCMDC-136401],-26.98%
14,Fc1ccc2nc(-c3cccc(-c4ccc(CN5CCN(CCN6CCOCC6)CC5)cc4)c3)[nH]c2c1 [TCMDC-133942],39.55%
15,Nc1nc(N)c2cc(NC(=O)c3ccc(Cl)c(Cl)c3)ccc2n1 [TCMDC-141982],63.61%
16,Cc1nc(-c2cccc3c(NC(=O)N4CCc5cc6nccc(N7CCN(C)CC7)c6cc54)cccc23)no1 [TCMDC-139370],-51.93%
17,NC(=O)c1ccc(NCC(=O)Nc2cccc(-c3cccc(-c4nc5ccc(C(F)(F)F)cc5[nH]4)c3)c2)cc1 [TCMDC-132164],-17.45%
18,Cc1cccc(C(=O)Nc2ccnc(N(C)C3CCN(Cc4cccc(O)c4)CC3)c2)c1 [TCMDC-134964],-19.45%
19,O=[N+]([O-])c1ccc(Nc2nc(N/N=C/c3cc(Cl)cc(Cl)c3O)nc(Nc3ccccc3)n2)cc1 [TCMDC-123854],16.66%
20,CCN(CCCN1CCCCC1)c1cc(C)nc(Nc2cccc(OC(F)(F)F)c2)n1 [TCMDC-132429],-20.04%
21,COc1ccc(Cl)cc1N1CCN(CCCNC(=O)c2ccc(-c3nc4cc(Cl)c(Cl)cc4[nH]3)c(C)c2)CC1 [TCMDC-140082],-14.21%
22,COC(=O)/C=C/c1ccc(CC(C)NCC(O)c2cccc(Br)c2)cc1 (stereo not shown) [TCMDC-131443],13.24%
23,NCc1ccc(-c2ccccc2CNC2CCN(Cc3ccccc3)CC2)cc1 [TCMDC-140468],88.27%
24,Cc1cc(N[C@@H](Cc2ccccc2)C(=O)NCc2cccs2)nc(Nc2ccccc2)n1 [TCMDC-134734],-21.51%
25,O=C(Nc1ccc(Cl)cc1)c1ccc(CN2CCCN(Cc3cccc(O)c3)CC2)cc1 [TCMDC-136406],-22.52%

row,SMILES,% Inhibition
1,CC(C)N1CCC(NC(=O)N2CCCN(c3ncnc4cc(-c5ccccc5)sc34)CC2)CC1 [TCMDC-134391],65.6%
2,N#Cc1ccc(N2CCN(Cc3ccc(-c4cccc(-c5nc6ccccc6[nH]5)c4)cc3)CC2)nc1.O=C(O)C(F)(F)F [TCMDC-133918],6.117%
3,O=C(N1CCN(c2ccc(C(F)(F)F)cc2[N+](=O)[O-])CC1)C(Cl)(Cl)Cl [TCMDC-124371],-2.22%
4,CC(C)C[C@@H]1C(=O)N[C@H](C2Cc3ccccc3C2)C(=O)N1[C@@H](C(=O)O)c1ccc(F)cc1F [TCMDC-138777],-24.68%
5,CC(C)(C)c1ccc(NC(=O)c2cccc(CN3CCCN(Cc4cccc(C#N)c4)CC3)c2)cc1 [TCMDC-135981],-19.29%
6,CC[C@H]1CN2CC[C@@H]1C[C@H]2[C@H](O)c1ccnc2ccc(Cl)cc12 [TCMDC-141353],-5.728%
7,CCc1cn2c3c(cc(C(=O)N[C@@H](Cc4ccccc4)[C@H](O)CNC4CCCCC4)cc13)N(C)S(=O)(=O)C2 [TCMDC-135389],12.74%
8,C=C[C@H]1CN(CCCCCCC)CC[C@H]1CCNc1ccnc2ccc(OC)cc12 [TCMDC-139204],104.6%
9,Cc1cccc2nc(-c3ccc(-c4cccc(CNCCCN5CCCC5=O)c4)s3)[nH]c12.O=C(O)C(F)(F)F [TCMDC-132762],-3.129%
10,Cc1[nH]c(C)c(-c2ccc(CCc3ccc(F)cc3F)cc2)c(=O)c1Cl [TCMDC-135462],72.17%
11,O=C(Nc1cccc(C(F)(F)F)c1)c1cccc(S(=O)(=O)NCC2CCCN2CC2CCCCC2)c1 (stereo not drawn) [TCMDC-133687],-58.72%
12,CCN1CCc2nc3ccccc3c(C(=O)Nc3ccc(C#N)cc3)c2C1 [TCMDC-124513],54.17%
13,Cc1cc(-c2ccc(Cl)cc2)c2c(N)c(C(=O)Nc3ccc(F)cc3)sc2n1 [TCMDC-124117],40.98%
14,O=C(Nc1ccc(NC2=NCCN2)cc1)c1ccc(C(=O)Nc2ccc(NC3=NCCN3)cc2)cc1 [TCMDC-137799],30.06%
15,COc1cc(Cc2cnc(N)nc2N)ccc1OCc1ccc(F)c(F)c1 [TCMDC-138591],9.532%
16,COc1cccc(-n2ncc3c(N/N=C/c4ccc(CN(C)CCN(C)C)cc4)ncnc32)c1 [TCMDC-138728],20.85%
17,O=C(CCc1cnc[nH]1)Nc1cccc(-c2ccc(-c3nc4ccc(F)cc4[nH]3)cc2)c1 [TCMDC-132154],23.15%
18,Cc1ccc(-n2c(=O)c3c(n4c(SC(C)C)nnc24)-c2ccccc2CC32CCCCC2)cc1 [TCMDC-125077],-67.75%
19,CCCCCC(C)c1cc(O)c2c(c1)OC(C)(C)C=C2C1=CCN(Cc2ccccc2)CC1 (stereo not shown) [TCMDC-131350],-56.28%
20,CCCCCCN1CCC(NCc2cccc3ccccc23)CC1 [TCMDC-141665],-97.34%
21,NCC1CCCN1Cc1ccc(-c2ccc(-c3nc4cc(C(F)(F)F)ccc4[nH]3)s2)cc1.O=C(O)C(F)(F)F (stereo not shown) [TCMDC-133000],16.97%
22,CCCN1CCc2c(sc3nc(SCC(=O)Nc4ccc(C)cc4)n(-c4ccc(C)cc4)c(=O)c23)C1 [TCMDC-125451],5.583%
23,CNC(=O)c1cc(F)c(F)cc1Nc1nc(Nc2cccc(CS(C)(=O)=O)c2)ncc1Cl [TCMDC-134060],-6.741%

# — paper PMC4552634, “A New Set of Chemical Starting Points with Plasmodium falciparum Transmission-Blocking Potential for Antimalarial Drug Discovery” (PLoS ONE, 2015)
